# Activity calls are given as the source filed them. The calls were made as follows: active = hit-call score of the fitted dose curve at least 0.9, where 1 is the maximum; inactive = score below 0.9.
# Read-out: Human Leukocyte Antigen - DR isotype (HLADR), HLA-DRA (gene 3122)
# Experiment: BSK_3C_HLADR: BioMAP Diversity Plus: 3C Assay for Human Leukocyte Antigen - DR isotype (HLADR) Biomarker Activity (AID 2283019);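 as to outcome: ELISA of cell-surface HLA-DR on HUVEC 24 h after dosing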
# Conditions: primary human endothelial cells (HUVEC); actives raise or lower the signal
# Outline: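 Endothelial cells from human umbilical vein are treated with test chemical; after 24 h, HLA-DR levels are measured by ELISA. Data are fitted in both directions using DMSO as the baseline.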
SMILES,outcome,AC50
CC(C)Nc1nc(Cl)nc(NC(C)C)n1,inactive,
OC(c1ccc(Cl)cc1)(c1ccc(Cl)cc1)C(Cl)(Cl)Cl,,12 µM (active)
CNC(=O)N(C)c1nnc(C(C)(C)C)s1,inactive,
Cn1c(-c2ccccc2)cc(-c2ccccc2)[n+]1C,,2.89 µM (active)
CC1(C)C(C(=O)OC(C#N)c2cccc(Oc3ccccc3)c2)C1(C)C (stereo unspecified),inactive,
CCC(C)n1c(=O)[nH]c(C)c(Br)c1=O (stereo unspecified),inactive,
COCC(=O)N(c1c(C)cccc1C)C(C)C(=O)OC (stereo unspecified),inactive,
CSC(=O)c1c(C(F)F)nc(C(F)(F)F)c(C(=O)SC)c1CC(C)C,,31.1 µM (active)
COP(=S)(OC)SCn1nnc2ccccc2c1=O,,30.2 µM (active)
CCOc1nc(F)cc2nc(S(=O)(=O)Nc3c(Cl)cccc3Cl)nn12,inactive,
COC(=O)NS(=O)(=O)c1ccc(N)cc1,inactive,
Cc1ccc(N=CN(C)C=Nc2ccc(C)cc2C)c(C)c1,,33 µM (active)
Clc1cccc(C(Cl)(Cl)Cl)n1,inactive,
O=C(O)c1c(Cl)ccc2cc(Cl)cnc12,inactive,
CC(C)(C)C(=O)C(Oc1ccc(Cl)cc1)n1cncn1 (stereo unspecified),,31.4 µM (active)
CN=C=S,,8.86 µM (active)
CCOP(=S)(OCC)Oc1nc(Cl)n(C(C)C)n1,inactive,
Nc1cnn(-c2ccccc2)c(=O)c1Cl,inactive,
CC1(C)CON(Cc2ccccc2Cl)C1=O,inactive,
CCCC(=NOCC)C1=C(O)CC(CC(C)SCC)CC1=O (stereo unspecified),inactive,
CO/N=C(/C1=NOCCO1)c1ccccc1Oc1ncnc(Oc2ccccc2Cl)c1F,,9.24 µM (active)

# Reference: PubChem BioAssay (EPA / NIEHS)
